Test results published in PubChem BioAssay (Tox21).
The source made the active and inactive calls. Calls come from the whole dose curve; as a rule, active = well fitted activation curve with a large enough effect in the repeat runs; inconclusive = weak or mixed curves; inactive = flat fitted curve, though single readings scatter. Where a SMILES comes first, the peptide text is derived from it.

Assay: Caspase-3/7 induction in CHO-K1 cells by small molecules, qHTS assay (AID 1346980); note: nearly all actives have a fitted effect of over 15% in size
Settings: CHO-K1 caspase-3/7 induction, Caspase-Glo luminescence, 17 h; series mostly up to 92.4 µM
Text: National Center for Advancing Translational Sciences [NCATS]
NIH Chemical Genomics Center [NCGC]
U.S. Environmental Protection Agency [EPA]
National Institutes of Environmental Health Sciences [NIEHS]
National Toxicology Program [NTP]
Apoptosis is a process of programmed cell death and plays a central role in the development of multicellular organisms. It is a highly regulated process and induces cell death by activating caspases, which are the members of cysteine aspartic acid-specific protease (caspase) family. Caspases involved in apoptosis are classified by their mechanism of action as initiator caspases (caspase-2, -8, -9 and -10) and executioner caspases (caspase-3, -6, and -7). Inhibition of apoptosis results in number of cancers, autoimmune diseases, inflammatory diseases and viral infection. To identify small molecule compounds that induce apoptosis, a homogeneous, luminescent Caspase-Glo 3/7 assay was used. Wild type CHO-K1 cells were used to screen Tox21 libraries for identifying caspase-3/7 activity inducers.
CHO-K1 cells were dispensed at 1,500 per well in 5uL of culture medium into white solid bottom 1536-well plates (Corning Life Sciences, Corning, NY) using a Multidrop Combi (Thermo Scientific, Waltham, MA) dispenser. The assay plates were incubated at 37 C and 5% CO2 for 5hr, and then 23nL of compounds dissolved in DMSO and positive control were transferred using a Pintool station (Wako, San Diego, CA). The assay plates were incubated at 37C and 5% CO2 for 17hr. For caspase-3/7 activity read, 4uL of Caspase-Glo 3/7 reagent (Promega Corporation, Madison, WI) was added to each well of the assay plates using Flying Reagent Dispenser (FRD, Aurora Discovery, San Diego, CA) and incubated the assay plates at room temperature for 30min. The luminescence signal was quantified using a ViewLux plate reader (Perkin Elmer, Shelton, CT).
% is set by controls: 0 for no effect and ±100 for the full control effect.

| SMILES | outcome | caspase-3/7 activation |
| --- | --- | --- |
| C/C=C(\C)C(=O)OCCc1ccccc1 | inactive | – |
| CCCCOC(=O)C(C)O (stereo not given) | inactive | – |
| CC(=O)C1C(=O)C=C(C)OC1=O (stereo not given) | inactive | – |
| Cn1nnc2c(C(N)=O)ncn2c1=O | inactive | – |
| CCOc1ccccc1OCC1CNCCO1 (stereo not given) | inactive | – |
| NCc1ccc(S(N)(=O)=O)cc1 | inactive | – |
| C=CCCCC | inactive | – |
| COc1cc(OC)nc(O[C@H](C(=O)O)C(OC)(c2ccccc2)c2ccccc2)n1 | inactive | – |
| CCCCC1CCC(O)CC1 (stereo not given) | inactive | – |
| N#CCC(=O)NN | inactive | – |
| O=NN(CCCl)C(=O)NC1CCCCC1 | inactive | – |
| NCCOCCN | inactive | – |
| CCC(=O)CC | inactive | – |
| O=C(NCN1CCOCC1)c1cnccn1 | inactive | – |
| COC(=O)c1cc(Cl)cc(Cl)c1 | inactive | – |
| CC1=C(C(=O)O)N2C(=O)[C@@H](NC(=O)[C@H](N)C3=CCC=CC3)[C@H]2SC1 | inactive | – |
| CC(=O)N[C@@H](CO)C(=O)N[C@@H](CC(=O)O)C(=O)N[C@@H](CCCCN)C(=O)N1CCC[C@H]1C(=O)O (Ac-SDKP-OH) | inactive | – |
| CCC(=O)c1c(O)cc(O)cc1O | inactive | – |
| CCO[Si](CC)(OCC)OCC | inactive | – |
| O=C(Cl)c1ccccc1[N+](=O)[O-] | inactive | – |

| SMILES | outcome | caspase-3/7 activation |
| --- | --- | --- |
| CC(C)Nc1ccccc1 | inactive | – |
| CN1C[C@@H]2C[C@H]1CN2c1cc2c(cc1F)c(=O)c(C(=O)O)cn2C1CC1 | – | -1.08% [at 19 µM] (inactive) |
| Fc1ccccc1 | inactive | – |
| CCCCCCCCCCCCCBr | inactive | – |
| Cc1c(C(=O)c2c[nH]n(C)c2=O)ccc(S(C)(=O)=O)c1C1=NOCC1 | inactive | – |
| CCCCCCCCCCCCCCC(=O)NC(CO)CCCCCCCCCCCCCC (stereo not given) | inactive | – |
| CC(=O)OC(C)=O | inactive | – |
| CC(C)Cn1cnc2c1c(=O)n(C)c(=O)n2C | inactive | – |
| COC(=O)CCCCC(=O)O | inactive | – |
| CCOCCOCC | inactive | – |
| CC(C)COC(=O)c1ccccc1 | inactive | – |
| Nc1nc(-c2ccccc2)c(Br)c(=O)[nH]1 | inactive | – |
| CCCCCCC1(C)CCC(=O)O1 (stereo not given) | inactive | – |
| CC1(C)O[C@H]2CC(=O)OC[C@]23[C@H]2CC[C@@]4(C)[C@H](c5ccoc5)OC(=O)[C@H]5O[C@]54[C@]2(C)C(=O)C[C@@H]13 | inactive | – |
| C=Cc1ccc(C(C)(C)C)cc1 | inactive | – |
| C=CCN1C[C@H](C(=O)N(CCCN(C)C)C(=O)NCC)C[C@@H]2c3cccc4[nH]cc(c34)C[C@H]21 | inactive | – |
| CC1=C(O)C(=O)C(C)O1 (stereo not given) | inactive | – |
| OC[C@H]1O[C@@H](O[C@@H]2[C@@H](CO)O[C@](O)(CO)[C@H]2O)[C@H](O)[C@@H](O)[C@H]1O | inactive | – |
| CO[Si](CCCn1c(=O)n(CCC[Si](OC)(OC)OC)c(=O)n(CCC[Si](OC)(OC)OC)c1=O)(OC)OC | inactive | – |
| CC(=O)c1cc(C)oc1C | inactive | – |
